About 550 (0.42%) of roughly 130,000 compounds were called active. Where a call stands in place of a potency, no number is given. Inconclusive results (about 4%) are left out. Calls come from the whole dose curve; as a rule, active = well fitted inhibition curve with a large enough effect; inconclusive = small, poorly fitted or top-dose-only effect, or effect the other way; inactive = flat fitted curve, though single readings scatter. The full list was thinned out, with actives kept by preference.
Potency is the fitted concentration of half-maximal effect.

The assay can be described thus: qHTS Assay for Inhibitors of the ERK Signaling Pathway using a Homogeneous Screening Assay; Stimulation with EGF. Note: nearly all actives have a fitted effect of over 55% in size. As to conditions: HEK293-V1b, EGF-stimulated phospho-ERK AlphaScreen; series mostly up to 11.5 µM. An excerpt: NIH Chemical Genomics Center [NCGC]
NIH Molecular Libraries Screening Centers Network [MLSCN]
Assay Submitter (PI): Dr. Wei Zheng, NCGC/NIH
The Ras/extracellular-signal-regulated kinase (ERK) mitogen activated protein (MAP) kinase signaling pathway (ERK1/2 cascade) plays a key role in transmitting signals from the cell surface to the nucleus (Nishida and Gotoh 1993; Chang and Karin, 2001). The cascade is initiated by the small G-protein Ras, which recruits Raf from the cytosol, where activation occurs. Alternatively, this pathway can be activated by elevating intracellular cAMP, or by activation of a receptor tyrosine kinase as epidermal growth factor receptor.
Activation of the ERK pathway is essential in increased cell division and cell survival. Sustained and constitutive activation of the ERK pathway, however, has been linked to uncontrolled cell proliferation, increased cell survival, and tumor progression. Thus, the ERK has been as an attractive target for cancer chemotherapy in the past few years (Sebolt-Leopold and Herrera, 2004). Given its physiological and pathological importance, assessment of ERK phosphorylation has been broadly performed in both basic research and drug discovery. Most assays for the measurement of ERK phosphorylation use the antibody-based detection methods, such as western blot and ELISA. These assays require multiple reagent additions with cell wash steps and are not suitable for high throughout screening.
The current cell-based ERK phosphorylation assay was performed using AlphaScreen platform. AlphaScreen is a two bead-based proximity-dependent chemical energy transfer luminescent assay platform. The assay reagents (ERK SureFire(TM) kit) were supplied from TGR BioSciences (Australia). In the presence of specific antibodies, phosphorylated ERK will bring "donor" and "acceptor" beads to a proximity range (<200 nm), and subsequently lead a chemical luminescent reaction upon exciting donor beads with 680 nm laser. To exclude the assay-related false positives, we used a biotinylated rabbit IgG to perform counter-screen. The biotinylated antibody mimics the phosphorylated ERK1/2 for bringing streptavidin coated beads and protein-A coated beads to a proximity range for the AlphaScreen detection.
NCGC Assay Protocol Summary:
HEK293 cells stably expressing type-1 vasopressin receptor (V1b) were maintained in DMEM medium (Invitrogen, Carlsbad, CA) at 37C under a humidified atmosphere containing 5% CO2 and 95% air. The medium contained 10% FBS, 2 mM L-glutamine, non-essential amino acid, pyruvate and 50 U/ml penicillin and 50 ug/ml streptomycin (Invitrogen). The aliquots of frozen cells were stored at -135C and used for the compound screening. All compounds were screened as titrations from 0.6 nM to 46 uM final concentration. Epidermal growth factor (EGF) was used to stimulate the ERK phosphorylation pathway. The ERK phosphorylation in cells was determined using an AlphaScreen assay kit provided by […]. Data were normalized to the controls for basal activity (DMSO only) and 100% activation (25 nM EGF). AC50 values were determined from concentration-response data modeled with the standard Hill equation.
(1) Seed 4 ul/well of resuspended frozen HEK293 cells containing 2000 cells in white 1536-well plates for overnight with 1% FBS at 37C under a humidified atmosphere containing 5% CO2 and 95% air.
(2) Add 23 nL compounds in DMSO solution. The final titration was 0.6 nM to 46 uM.
(3) Incubate at 37C for 30 min.
(4) Dispense 0.5uL EGF (25 nM in final)
(5) Incubate at 37C for 5 min.
(6) Dispense 0.5uL of 1:2 diluted 5x lysis buffer.
(7) Incubate at 37C for 10 min.
(8) Dispense 1.5uL of mixture of activation buffer and reaction buffer with AlphaScreen beads (streptavidin donor beads and protein-A acceptor beads, 10 ng/well for each).
(9) Incubate at room temperature for 5 hr.
(10) Detect the assay plate in an EnVision plate reader (PerkinElmer) using the AlphaScreen detection mode.
[…]
A general note: Quantitative high-throughput screening tests each substance at several concentrations.
Take `CN(Cc1nc(-c2cnccn2)no1)Cc1n[nH]c2c1CCCCC2`: the Potency result is “inactive”.
With `CCN(CC)CCCNC(=O)Cn1cnc2sc(C)c(S(=O)(=O)N3CCN(c4ncccn4)CC3)c2c1=O` the entry was “inactive”; with `O=C(Nc1ccc2oc(-c3ccccc3F)nc2c1)c1ccco1`, “inactive”; with `Cc1cc(C)c2c(NC(=O)C3CC3)nn(C)c2n1`, “inactive”.
The same measure for `CC(=O)N(OCc1ccc(OC(C)C)c(Cl)c1)C(C)=O`: “inactive”.
With `O=C(/C=C/c1ccc2c(c1)OCO2)NCc1cn2cc(Cl)ccc2n1` the entry was “inactive”; with `CCOC(=O)N1CCN(CC(=O)Nc2ccc(F)cc2)CC1`, “inactive”.
Turning to `CN(C)c1ccc(/C=N/NC(=O)C(O)c2ccc(Br)cc2)cc1` (stereo unspecified), the Potency result is “inactive”.
With `CC(=O)Nc1ccc(-c2csc(NC=C3C(=O)OC(C)(C)OC3=O)n2)cc1` the entry was “inactive”; with `Cc1nn(-c2ccccc2)c(C)c1/C=C/C(=O)OC(C)C(N)=O` (stereo unspecified), “inactive”; with `COc1ccc(CCc2nnc(CCC(=O)NCc3cnn(-c4ccccc4C)c3)o2)cc1`, “inactive”.
With `Cn1nnc(NC(=S)NC(=O)c2ccccc2)n1` the entry was “inactive”; with `CSc1ccccc1C(=O)NCc1ccccc1`, “inactive”; with `CN(C)c1ccc(Nc2c3c4c(cccc4n(C)c2=O)C(=O)c2ccccc2-3)cc1`, 3.16 µM (active).
With `O=C(NC1(C(F)(F)F)NC(=O)N(C2CCCCC2)C1=O)c1ccco1` (stereo unspecified) the entry was “inactive”; with `COc1ccc(-n2cnnc2SCC(=O)Nc2cccc([N+](=O)[O-])c2)cc1`, “inactive”; with `CCN(CC)S(=O)(=O)c1ccc(OC(C)C)c(N)c1`, “inactive”.
Consider `C=C(C)c1cccc(C(C)(C)NC(=O)NCCN(CC)CC)c1`, for which the Potency entry is “inactive”.
With `Cc1[nH]n(C)c(=O)c1N=Nc1ccc(S(C)(=O)=O)cc1` the entry was “inactive”.
The same measure for `O=C(CNC(=O)COc1ccccc1)NCCc1ccccn1`: “inactive”; for `O=C(CN1CCCCC1)Nc1ccccc1Cl`: “inactive”.
On to `CN(C)c1cc2c(Nc3ccc4c(cnn4Cc4ccccc4)c3)ncnc2cn1`, for which the Potency was 2.82 µM (active).
In the case of `CN(Cc1cc2cc(F)ccc2[nH]1)Cc1nc(-c2cnccn2)no1`, the Potency entry was “inactive”.
The same measure for `CC(C)NC(=O)NC(=O)CSc1nnc(-c2ccccc2F)n1N`: “inactive”; for `Cc1cc(OCCCC(=O)NCCN2C(=O)S/C(=C\c3cccnc3)C2=O)ccc1Cl`: “inactive”.
On to `CSc1ccc(/C=N\NC(=O)CC(=O)NC(C)C)cc1`, for which the Potency entry was “inactive”.
With `O=C(CSc1nc2ccccc2s1)Nc1ccc(C(=O)O)cc1` the entry was “inactive”; with `COCCCNC(NC(=O)c1ccc(OC)cc1)C(Cl)(Cl)Cl` (stereo unspecified), “inactive”.
Regarding `O=C(O)c1ccc(/C=N/Nc2nc(N3CCCCC3)nc(N3CCCCC3)n2)cc1`, the Potency result is “inactive”.
The same measure for `COc1cccc(N2CC(C(=O)Nc3c(C)cccc3C)CC2=O)c1` (stereo unspecified): “inactive”; for `COc1ccc(N2CCC(CNC(=S)Nc3c(C)cccc3C)C2)cc1` (stereo unspecified): 12.6 µM (active); for `CN(CCc1cn[nH]c1)C(=O)CC1C(=O)NCCN1Cc1cccc(Oc2ccccc2)c1` (stereo unspecified): “inactive”.
For the molecule `Oc1ccc(N=Cc2c(O)ccc3ccccc23)cc1`, the Potency entry is “inactive”.
The same measure for `Cc1c(Cc2ccccc2)c(=O)oc2cc(OCC(N)=O)ccc12`: “inactive”; for `CCOCCCNC(=O)C(NC(=O)Cc1c[nH]c2ccccc12)c1ccc(OC)cc1` (stereo unspecified): “inactive”; for `O=C(CN1CCN(Cc2ccc(F)cc2Cl)C1=O)NCc1cccs1`: “inactive”.
With `Cc1cccc(-n2c(Cc3cc(=O)[nH]c(=O)[nH]3)nnc2SCC(=O)Nc2cccc(C(F)(F)F)c2)c1` the entry was “inactive”.
Regarding `Cc1cc(C)nc(S/C=C/C(=O)c2ccccc2)n1`, the Potency was 22.4 µM (active).
With `O=C(CN1CCCC1)N1CCN(c2ccccc2)CC1` the entry was “inactive”; with `O=C(O)c1cccnc1Sc1ncnc2sc3c(c12)CCC3`, “inactive”; with `CCCC(=O)Nc1nnc(-c2ccccc2)o1`, “inactive”.
With `COc1ccc(NC(=S)NCC2CCN(c3ccc(OC)cc3)C2)cc1` (stereo unspecified) the figure was 25.1 µM (active); with `COC(=O)c1cc(S(=O)(=O)N2CCC(C(N)=O)CC2)oc1C`, “inactive”; with `O=C(NCC(=O)N(CC1CCCO1)C(C(=O)NC1CCCCC1)c1ccccc1)c1ccco1` (stereo unspecified), “inactive”.
On to `CCCn1nc(Oc2nc(NC(C)C)nc(N(C)C)n2)ccc1=O`, for which the Potency result is “inactive”.
For `CCNc1nc(-c2cc3ccccc3o2)cs1`, the Potency entry is “inactive”.
For `O=C(O)/C=C/c1ccc2c(c1)OCCO2`, the Potency result was “inactive”.
The same measure for `Cc1ccc(N/C=C/C(=O)c2ccccc2)cc1C`: “inactive”; for `Clc1ccc(Nc2ncnc3c2nnn3Cc2ccccc2)cc1`: “inactive”; for `N#C/C(=C/c1ccc(-c2ccccc2[N+](=O)[O-])o1)C(=O)NCCN1CCCCC1`: “inactive”.
Turning to `CN1CCN(/N=C2/C(=O)Nc3ccc([N+](=O)[O-])cc32)CC1`, the Potency result was “inactive”.
On to `COc1cc(OC)cc(-c2nnc(SCC(=O)Nc3ccc(C(=O)O)cc3)s2)c1`, for which the Potency entry was “inactive”.
Turning to `Cc1ccc(S(=O)(=O)N(C)C)cc1NC(=O)c1n[nH]c(=O)c2ccccc12`, the Potency result was “inactive”.
With `Cn1nc(C(F)(F)F)cc1-c1ccc(/C=C(\C#N)C(=O)c2cccc(C(F)(F)F)c2)s1` the entry was “inactive”.
Take `O=C(NNC(=S)NC(=O)c1cn(-c2ccccc2)nc1-c1ccccc1)c1ccncc1`: the Potency result was “inactive”.
With `CCNC(=O)COc1cc(C)c(Br)c(C)c1` the entry was “inactive”.
The same measure for `CN=C1C=C/C(=N/N=c2\ccn(O)cc2C)C=C1C`: 17.8 µM (active).
With `COc1ccc(/C=C/C(=O)Nc2ccc(C)cc2)cc1S(=O)(=O)N1CCOCC1` the entry was “inactive”.
On to `Cc1cccc(N=Nc2c(C)[nH]n(-c3ccccc3)c2=O)c1`, for which the Potency is 7.08 µM (active).
The same measure for `CCN(CC)CCNC(=O)c1ccc(NS(=O)(=O)c2ccc3c(c2)OCCO3)cc1`: “inactive”; for `CCOc1ccccc1N1CN(Cc2ccccc2)CNC1=S`: “inactive”.
On to `N#C/C(=C\N1CCOCC1)S(=O)(=O)c1ccc(Cl)cc1`, for which the Potency result was “inactive”.
With `Oc1ccc(-c2nnc(Nc3ccccc3)c3ccccc23)cc1` the entry was “inactive”; with `COc1ccc(CN(C)C(=S)Nc2ccc(Cl)cc2Cl)cc1`, “inactive”.
With `CN(C)/C=C(/C(=O)c1ccc(F)cc1)S(=O)(=O)c1ccc(F)cc1`, the Potency entry is “inactive”.
The same measure for `CN(C)CCCn1c(SCCN2C(=O)c3ccccc3C2=O)nc2ccccc2c1=O`: “inactive”; for `CCNC(=O)CC1C(=O)N(c2ccc(F)cc2)C(=O)N1Cc1cccs1` (stereo unspecified): “inactive”.
With `CS(=O)(=O)N(CC(=O)N1CCCC1)Cc1ccccc1` the entry was “inactive”.
With `O=C(CN1CCN(c2ccc(Cl)cc2)CC1)NCc1cccs1` the entry was “inactive”; with `CN(c1ccccc1)S(=O)(=O)c1ccc(Cl)c(C(=O)OCC(=O)N2CCOCC2)c1`, “inactive”; with `CC1CCc2c(nc3ncnn3c2Nc2ccc(OC(F)(F)F)cc2)C1` (stereo unspecified), “inactive”.

The values are drawn from PubChem BioAssay AID1454 (National Center for Advancing Translational Sciences (NCATS), 2008).
